ABHD5-PLIN5 inh = ABHD5-PLIN5 interaction inhibitors, primary screen, cell lysate, split luciferase complementation, luminescence; Perilipin-5 (Homo sapiens) + 1-acylglycerol-3-phosphate O-acyltransferase ABHD5 (Homo …; Split G. princeps luciferase complementation, 4 h; inhibition, % at 4 µM; 0.78% of 360,000 active;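 active = inhibition above the mean inhibition across every tested compound plus 3 SD, cut at about 22% in these data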;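 also: 0% = DMSO only wells and the 100% control is not disclosed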
PRMT1 inh = PRMT1 methyltransferase inhibitors, primary screen, biochemical, fluorescence polarization. recombinant PRMT1, activity-based probe fluorescence polarization. inhibition, % at 2.79 µM. 1.3% of 370,000 active;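 active = inhibition above about 21% made by adding two undisclosed values, limit read from the data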
Rtt109 Vps75 = inhibitors of C. albicans Rtt109/Vps75 HAT, primary screen, biochemical, ThioGlo CoA-SH fluorescence, plate reader; Histone acetyltransferase RTT109 (Candida albicans (strain SC5314 / ATCC MYA-2876)), …; purified Rtt109/Vps75, 4 h; 0.16% of 330,000 active; inhibition, % at 34.9 µM;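 active = inhibition of at least 50% in every replicate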
Target sequence (Q5AAJ8 whole entry, looked up): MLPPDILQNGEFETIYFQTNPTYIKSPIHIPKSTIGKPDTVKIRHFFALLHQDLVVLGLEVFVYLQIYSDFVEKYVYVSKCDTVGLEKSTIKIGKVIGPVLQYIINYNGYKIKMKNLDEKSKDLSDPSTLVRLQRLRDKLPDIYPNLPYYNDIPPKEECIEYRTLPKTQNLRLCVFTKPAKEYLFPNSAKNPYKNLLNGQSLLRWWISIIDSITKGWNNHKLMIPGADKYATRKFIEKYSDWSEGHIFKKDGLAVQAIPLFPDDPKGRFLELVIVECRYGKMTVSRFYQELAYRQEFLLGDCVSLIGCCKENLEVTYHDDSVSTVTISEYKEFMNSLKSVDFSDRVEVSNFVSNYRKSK
rCAG binder-1 = binders of r(CAG) RNA repeats, primary screen, biochemical, fluorescence | 1.3% of 370,000 active | inhibition, % at 3 µM | r(CAG) RNA repeat, TO-PRO-1 dye displacement fluorescence;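 active = inhibition above the plate cutoff, the mean of all test compounds on that plate plus 3 SD, cut at about 35% in these data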;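 also: 0% = DMSO alone and 100% = 100 µM mitoxantrone as full dye displacement; higher means more dye released from RNA so lower well fluorescence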
LANA-H2B inh = blockers of LANA interaction with H2A/H2B – biochemical, FP readout, HTS, primary screen. Protein LANA1 (Human herpesvirus 8 type P (isolate GK18)), Q9QR71. cell-free LANA-H2A/H2B peptide, fluorescence polarization. inhibition, % (concentration not given with the values). 0.6% of 320,000 active. AID 2629, 2010; in the data active = inhibition mostly above about 10%, no sharp cut-off; inactive = mostly below about 6.7%
ALR inh = inhibitors of human ALR sulfhydryl oxidase, primary screen, biochemical, H2O2 detection, HRP-luminol luminescence, single point | 3.8% of 290,000 active | FAD-linked sulfhydryl oxidase ALR (Homo sapiens), P55789 | inhibition, % (no concentration beside the values) | purified ALR, DTT oxidation | AID 485317, 2010;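 active = mean replicate inhibition above about 79%, with every replicate also reaching it, limit read from the data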
Target sequence (P55789 whole entry, looked up): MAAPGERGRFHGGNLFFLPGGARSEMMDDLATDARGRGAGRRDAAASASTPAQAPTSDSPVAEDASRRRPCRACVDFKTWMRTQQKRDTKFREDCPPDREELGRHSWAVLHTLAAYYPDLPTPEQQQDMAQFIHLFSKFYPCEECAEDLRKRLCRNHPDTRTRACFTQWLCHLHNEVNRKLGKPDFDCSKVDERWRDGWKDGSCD
rCAG bind conf = small molecules binding CAG repeat RNA – biochemical, fluorescence, confirmation; shares compounds with rCAG binder-1; r(CAG) RNA repeat, TO-PRO-1 dye displacement fluorescence; inhibition, % at 3 µM; 70% of 4,300 active; AID 652065, 2013;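 active = inhibition above a per-plate cutoff, the mean inhibition of sample wells plus 3 SD, cut at about 35% in these data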;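 also: loss of TO-PRO-1 fluorescence as compound displaces dye from 1x1 AA loop RNA; 0% = DMSO only wells and 100% = 100 µM mitoxantrone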
DNA CAG counter = displacement of TO-PRO-1 from CAG DNA duplex, counter-screen for rCAG RNA repeat binder project, biochemical, fluorescence, TO-PRO-1 dye, d(CAG) DNA oligo; shares compounds with rCAG binder-1; d(CAG) DNA oligo TO-PRO-1 dye displacement; inhibition, % at 3 µM; 94% of 4,300 active;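 active = inhibition above its plate's cutoff, the mean test-well inhibition plus 3 SD, cut at about 4.8% in these data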;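 also: 0% = DNA dye mix with DMSO and 100% = 100 µM mitoxantrone; hits displace the dye from DNA and so lower well fluorescence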
DNA CAG DR = inhibitors of DNA CAG/GTC TO-PRO-1 complex, dose response, counter-screen for rCAG RNA repeat binder project, biochemical, fluorescence, TO-PRO-1 dye. shares compounds with rCAG binder-1. DNA CAG/GTC duplex TO-PRO-1 dye displacement fluorescence. IC50, µM. 20% of 250 active. AID 686960, 2013; in the data active = IC50 below about 10 µM
dCAG DNA bind = TO-PRO-1 dye complex inhibitors on d(CAG) DNA, dose response, counter-screen, biochemical, fluorescence, late stage | shares compounds with rCAG binder-1 | d(CAG) DNA duplex TO-PRO-1 dye displacement | IC50, µM | 80% of 30 active
rCAG binder-2 = molecules binding r(CAG) RNA repeats, late stage dose response, late-stage follow-up, biochemical, fluorescence, dose response, powder samples | shares compounds with rCAG binder-1 | r(CAG) RNA TO-PRO-1 dye displacement | IC50, µM | 100% of 30 active | AID 720651, 2013
PRMT1 confirm = PRMT1 methyltransferase inhibitors, confirmation, biochemical, fluorescence polarization, triplicate | shares compounds with PRMT1 inh | recombinant His-PRMT1, activity-based probe fluorescence polarization | inhibition, % at 2.79 µM | 42% of 3,300 active | AID 687036, 2013;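 active = mean inhibition across replicates above the hit cutoff derived for the earlier primary screen, cut at about 22% in these data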
Starred values were filed as active, the others as inactive. An excerpt weighted towards active compounds, which were near 5.9% of everything screened. Unless noted, no rule for the calls is given here.

Screening Nc1nc2c(F)cccc2s1 returned ABHD5-PLIN5 inh 1, PRMT1 inh 0, Rtt109 Vps75 -36, rCAG binder-1 -2, LANA-H2B inh -4 and ALR inh 5.
COc1ccc(-c2nnc(SCC(=O)N/N=C(\C)c3ccc(-c4ccccc4)cc3)n2-c2ccc(C)cc2)cc1 was read as PRMT1 inh -8 and rCAG binder-1 11.
Nc1c(C(=O)Nc2ccc(Br)cc2)sc2nc(-c3ccco3)ccc12 was read as ABHD5-PLIN5 inh 0, PRMT1 inh 45*, Rtt109 Vps75 -6, rCAG binder-1 51*, LANA-H2B inh 5, ALR inh 0, rCAG bind conf 37*, DNA CAG counter 20* and PRMT1 confirm 21.
Screening O=C(C1=C(O)C(=O)N(c2nc3ccc(Cl)cc3s2)C1c1ccco1)c1ccco1 (stereo not drawn) returned ABHD5-PLIN5 inh 13, PRMT1 inh 36*, Rtt109 Vps75 24, rCAG binder-1 68*, LANA-H2B inh 3, ALR inh 40, rCAG bind conf 72*, DNA CAG counter 33*, DNA CAG DR 3.5*, dCAG DNA bind 2.9*, rCAG binder-2 1.3* and PRMT1 confirm 7.
Screening CCCCCC(=O)N1C[C@H](O)[C@@H](n2cc(C3CC3)nn2)C[C@@H]1c1ccc(Cl)cc1 returned ABHD5-PLIN5 inh 2, PRMT1 inh 0 and rCAG binder-1 3.
For CC(C)C1Nc2c(O)cc(Cl)c([N+](=O)[O-])c2C2C=CCC21 (stereo not drawn) the results were ABHD5-PLIN5 inh 6, PRMT1 inh 30*, Rtt109 Vps75 20, rCAG binder-1 37*, rCAG bind conf 17, DNA CAG counter 4 and PRMT1 confirm 20.
CCOC(=O)C1=CCN(S(=O)(=O)c2ccc(Br)cc2)C1c1ccccc1 (stereo not drawn) was read as ABHD5-PLIN5 inh -5, PRMT1 inh 4 and rCAG binder-1 2.
C[C@H]1[C@@H](OC(=O)NCc2ccccc2)CC[C@@]23CCCN2C(=O)CCC[C@@H]13 was read as PRMT1 inh -2.
For CCCN(CCC)S(=O)(=O)c1ccc(C(=O)NCc2n[nH]c(=S)n2-c2ccc(Cl)c(Cl)c2)cc1 the results were ABHD5-PLIN5 inh -17, PRMT1 inh 29*, Rtt109 Vps75 23, rCAG binder-1 35*, LANA-H2B inh -1, ALR inh 48, rCAG bind conf 29, DNA CAG counter 7.0* and PRMT1 confirm 14.
CS(=O)(=O)c1ccc(C(=O)Nc2nc(-c3ccco3)c(-c3ccco3)s2)cc1 was read as ABHD5-PLIN5 inh 22*, PRMT1 inh 35*, Rtt109 Vps75 18, rCAG binder-1 88*, rCAG bind conf 34, DNA CAG counter 16* and PRMT1 confirm 28*.
Screening CCOC(=O)c1ccc(N2CSC3=C(C#N)C(c4ccc(OC)cc4OC)CC(=O)N3C2)cc1 (stereo not drawn) returned ABHD5-PLIN5 inh -5, PRMT1 inh 9, Rtt109 Vps75 7, rCAG binder-1 21, LANA-H2B inh 2 and ALR inh 0.
For S=c1[nH]nc(-c2ccc(Cl)cc2)n1/N=C/C=C/c1ccco1 the results were ABHD5-PLIN5 inh 1, PRMT1 inh 31*, Rtt109 Vps75 5, rCAG binder-1 37*, LANA-H2B inh 0, ALR inh 99*, rCAG bind conf 35*, DNA CAG counter 13* and PRMT1 confirm 5.
For COc1ccc(S(=O)(=O)NC(=O)C2(C)CCN2C(=O)Cc2cccc3ccccc23)cc1 (stereo not drawn) the results were ABHD5-PLIN5 inh -5, PRMT1 inh -4 and rCAG binder-1 16.
For COc1ccc(-n2c(SCC(=O)Nc3ccc(Cl)cc3)nc(O)c(Cc3ccccc3)c2=O)cc1 the results were ABHD5-PLIN5 inh 1, PRMT1 inh 34*, Rtt109 Vps75 -2, rCAG binder-1 62*, LANA-H2B inh 3, ALR inh 56, rCAG bind conf 54*, DNA CAG counter 20* and PRMT1 confirm 32*.
For CCCCc1nnn2c1C1c3cc(-c4cccnc4)ccc3CCN1C(=O)C2 (stereo not drawn) the results were PRMT1 inh -4 and rCAG binder-1 3.
CCCCCC(=O)Nc1ccc2ccccc2c1 was read as ABHD5-PLIN5 inh 0, PRMT1 inh 2 and rCAG binder-1 0.
Screening CN1Cc2nnn(Cc3ccccc3)c2-c2cc(N3CCCCC3)ccc2S1(=O)=O returned PRMT1 inh -2 and rCAG binder-1 4.
O=C1NC(=S)S/C1=C\c1ccc(SCc2ccccc2)o1 was read as ABHD5-PLIN5 inh -1, PRMT1 inh 64*, Rtt109 Vps75 10, rCAG binder-1 82*, ALR inh -1, rCAG bind conf 79*, DNA CAG counter 43* and PRMT1 confirm 15.
`S=c1[nH]nc(-c2ccco2)n1/N=C/c1cccc(Cl)c1Cl` gave ABHD5-PLIN5 inh 3, PRMT1 inh 33*, Rtt109 Vps75 0, rCAG binder-1 57*, LANA-H2B inh 2, ALR inh 96*, rCAG bind conf 48*, DNA CAG counter 15* and PRMT1 confirm 33*.
